From PubChem BioAssay
HT1080-NT tox: kills 2HG-producing HT-1080-NT fibrosarcoma cells | HT-1080-NT fibrosarcoma viability, CellTiter-Glo ATP luminescence, 48 h | Potency, µM (doses to about 46.1 µM), inactives show at the highest dose activity, negative = less viability, usual class: cytotoxic | 360,000 tested, 1.6% active | AID 686970;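 further: NT is the 2HG producing partner of a matched IDH1 knockdown line; 0% = DMSO-treated cells and -100% = media-only wells without cells; nearly all actives have a fitted effect of over 55% in size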
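Fibrosarcoma NT cells, 750 per well in 5% FBS RPMI, were exposed to compound for 48 hours. Viability: CellTiter-Glo luminescence.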
SW480 rerep: inducers of DNA re-replication in SW480 colon cancer cells. SW480 DNA re-replication, Hoechst DNA content imaging, 48 h. Potency, µM (series often up to 46.1 µM), for inactives: at the highest dose re-replication activation, hits mostly activators. 340,000 tested, 1.8% active. AID 624297; further: % of control where 0% means no effect; nearly all actives have a fitted effect of over 55% in size
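250 cells/well; 23 nL cpd via pin tool; 48 hr, 37 C, 5% CO2; Hoechst 40 min; imager read of total nuclear intensity, ex 405/em 500-530 nm.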
KB-V1 cytotox: KB-V1 MDR subline cytotoxicity; Potency, µM (highest dose often 46.1 µM), most hits filed as cytotoxic; 400,000 tested, 3.4% active; KB-V1 MDR cells viability, CellTiter-Glo, 72 h; further: on the % scale 0 is the no-effect control and ±100 the full control effect; nearly all actives have a fitted effect of over 60% in size
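Following 72 h at 37 degrees C with compound, KB-V1 cell viability was read by CellTiter-Glo luminescence, medium being phenol-red-free DMEM plus 10% FBS; concentration-response parameters came from normalized, curve-fitted qHTS data.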
KB-3-1 cytotox: KB-3-1 parental cell cytotoxicity; Potency, µM (doses to about 46.1 µM), hits mostly cytotoxic; KB-3-1 viability, CellTiter-Glo ATP luminescence, 72 h; 400,000 tested, 1.4% active; further: on the % scale 0 is the no-effect control and ±100 the full control effect; nearly all actives have a fitted effect of over 60% in size
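Parental KB-3-1 viability, qHTS format: 72 h compound exposure, 37 °C; CellTiter-Glo; media-only wells and DMSO plates as controls; concentration-effect fits on corrected data.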
HT1080 IDH1KD tx: kills HT-1080 cells with IDH1 knockdown; Potency, µM (highest dose often 46.1 µM), for the others: top-dose activity, negative = toxicity, usual class: cytotoxic; 360,000 tested, 2% active; HT-1080 IDH1 knockdown viability, ATP luminescence, 48 h;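 further: 0% = DMSO wells and -100% = cell-free medium wells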
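After a 2 h attachment period, IDH1KD HT-1080 cells took pin-transferred compound for 48 h at 37 °C; ATP-based luminescence after 10 min room-temperature reagent incubation reported viability.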
MCF10A rereplic: inducers of DNA re-replication in MCF 10A breast cells | 350,000 tested, 2.9% active | Potency, µM (top dose mostly 46.1 µM), without a hit: at the highest dose activity, positive = re-replication, actives largely listed as activators | MCF 10A DNA re-replication, Hoechst nuclear intensity, 48 h | AID 624296; further: % of control where 0% means no effect; nearly all actives have a fitted effect of over 50% in size
Active calls of the source: *; i = inactive; ? = inconclusive; / = no result given; ! = a repeat was not active; [ ] = remark or other dose. Sampled rows, rich in hits. Any-hit rate of the full collection: about 7.9%. The call rests on the fitted dose curve; in most records, active means well fitted curve in the direction sought with a large enough effect; inconclusive means small, poorly fitted or top-dose-only effect, or another doubt; inactive means no such curve, though single readings can be large; an effect the other way counts as inactive or inconclusive. Potency means the concentration at half of the fitted maximal effect.

SMILES	HT1080-NT tox	SW480 rerep	KB-V1 cytotox	KB-3-1 cytotox	HT1080 IDH1KD tx	MCF10A rereplic
COc1ccccc1N1CCN(C(=O)Cn2ncc3c(=O)oc4ccccc4c32)CC1	/	/	i	i	/	/
CC1(C)CC=CC(COC(=O)c2ccccc2C(=O)O)C1 (stereo not given)	-3%	-4%	i	i	13%	2%
COc1ccc(/C=N/NC(=O)c2ccccc2Cl)cc1CSc1nc2ccccc2s1	4.5µM*	5.8µM*	7.3µM*	5.8µM*	?	0.82µM*
COc1cc(-c2ccc3ncnc(NCc4nc(C)cs4)c3c2)cc(OC)c1OC	/	/	i	i	/	/
COc1ccc2[nH]c(=O)c(C(c3nnnn3C(C)(C)C)N(Cc3ccco3)CC3CCCO3)cc2c1 (stereo not given)	-27%	7.3µM*	i	i	?	25%
CCCCN(CC)CCCNC(=O)C1CCCN(c2ncnc3c2nc2n3CCCCC2)C1 (stereo not given)	/	/	i	i	/	/
O=C(Nc1ncc(S(=O)(=O)c2ccc([N+](=O)[O-])cc2)s1)c1cccnc1	?	?	i	i	23µM*	?
O=C(O)CSc1cc(NS(=O)(=O)c2cccc([N+](=O)[O-])c2)c2ccccc2c1O	13µM*	21µM*	5.8µM*	?	18µM*	2.1µM*
Oc1cccc(C(Nc2nccs2)c2ccc3cccnc3c2O)c1 (stereo not given)	29µM*	?	?	3.3µM*	18µM*	12µM*
CO/N=C\CC(=O)Nc1ccc(Oc2ccccc2)cc1	?	5.2µM*	?	8.2µM*	?	?
CC#CC[N+](C)(C)CCCCCCCCCCCC	23µM*	?	i	?	23µM*	?
CCn1c2ccccc2c2cc(NC(=O)CSc3nnc(-c4cccc(F)c4)o3)ccc21	13µM*	?	12µM*	7.3µM*	?	5.2µM*
COc1ccc(/C=N\NC(=O)c2cc3c(ccc4ccccc43)o2)cc1O	?	?	i	?	4.6µM*	12µM*
CCC(CC)CN1CCC(CN2C(=O)C(=O)NC[C@@H]2CC(C)C)CC1	12%	/	i	i	22%	/
CC(C)c1ccc(S(=O)(=O)c2nnn3c2nc(N2CCCCC2)c2sccc23)cc1	/	/	i	i	/	/
CCCCNC(=O)c1[nH]c2ccccc2c1Sc1ccc(C)cc1	/	/	i	i	/	/
O=C(Cn1cccc1C(=O)c1ccccc1)NCc1ccc(F)cc1	2%	-1%	i	i	18%	7%
COc1cc2c(cc1OC)C1=C(C#N)CN(C3CCCCC3)CN1CC2	-23%	1%	21µM*	i	-2%	3%
Cc1ccc(Nc2nc(N)nc(CCl)n2)cc1	2.3µM*	-21%	?	?	8.2µM*	?
Cc1cc2c(cc(C(=O)OCC(=O)NCc3ccco3)n2C)s1	13µM*	10µM*	3.7µM*	5.8µM*	10µM*	?
O=C(/C=C/c1ccc(C(F)(F)F)cc1)Nc1cccc([S+](=O)([O-])Nc2ccccc2F)c1	/	/	i	i	/	/
Nc1ccc(N=Nc2ccccc2)cc1[N+](=O)[O-]	-20%	6%	i	i	-16%	-15%
COc1ccc(C)cc1NS(=O)(=O)c1cc(Br)cc2c1N(C(C)=O)C(C)C2 (stereo not given)	/	/	i	i	/	/
O=C(N/N=C/c1ccccc1O)C(=O)N1CCCCCC1	?	5.8µM*	i	?	8.2µM*	17%
COC(=O)c1ccccc1NC(=O)c1ccc(-c2nc(COc3ccccc3)c(C)o2)cc1	/	/	i	i	/	/
SMILES	HT1080-NT tox	SW480 rerep	KB-V1 cytotox	KB-3-1 cytotox	HT1080 IDH1KD tx	MCF10A rereplic
Cc1ccc(NC(=O)c2cccs2)cc1[N+](=O)[O-]	-18%	6%	?	i	-22%	5%
O=C(Oc1ccc(Cl)c2cccnc12)c1cccc([N+](=O)[O-])c1	-10%	/	i	i	-1%	3.7µM*
CCOC(=O)c1c(Nc2cccc(C(=O)OC)c2)nnc(-c2ccccc2)c1-c1ccccc1	/	/	13µM*	i	/	/
O=C(COC(=O)c1ccc2[nH]c3c(c2c1)CCCC3)Nc1ccccc1	?	?	?	i	23µM*	23µM*
Cc1ccccc1N(CC(=O)N/N=C/c1ccc(Cl)cc1)C(=O)c1ccccc1	-7%	?	21µM*	?	-22%	26µM*
Oc1c(C(Nc2ccccn2)c2ccccc2)ccc2cccnc12 (stereo not given)	/	/	i	i	/	/
NC(COCc1ccccc1)c1csc(Nc2ccc(S(N)(=O)=O)cc2)n1 (stereo not given)	-15%	/	i	i	-5%	/
COC(=O)[C@@]12C[C@@H](CC(=O)NCC34CC5CC(CC(C5)C3)C4)C(=O)N(Cc3cccc4ccccc34)C1=CCC(C)(C)C2	-22%	/	i	?	-12%	/
Cc1cc(C)cc(N(CC(=O)NCCc2ccc(Cl)cc2)S(=O)(=O)c2c(C)noc2C)c1	/	/	i	i	/	/
COc1cccc(CNC(=O)CCn2c(=O)c3cccn3c3cccnc32)c1	?	?	18µM*!	i	11%	0%
Cc1cccc(N=C2NN=C(c3ccccc3F)CS2)c1C	5%	23%	i	i	0%	9%
NC(=O)C1CCN(Cc2nc3ccccc3c(=O)[nH]2)CC1	5%	-2%	i	i	6%	425%[0.0737 µM]
COc1ccc(-c2cn[nH]c2-c2ccc(OCc3ccccc3)cc2O)cc1	-7%	?	i	i	?	13µM*
C#CCNC(=O)C[C@@H]1C[C@@]2(C(=O)OCC)CCC=C2N(CCC2=CCCCC2)C1=O	14%	/	i	i	2%	/
O=C1/C(=C/c2cccs2)NC(=S)N1C1CC1	1%	18µM*	i	i	-3%	1%
COC(=O)c1ccc2nc(-c3ccc(Cl)cc3)c(CC3CCCCC3)n2c1	11%	/	16µM*	?	13%	/
